# Experimental data taken from the supplement of paper PMC6555819.
# Legend:
# Test in all cases: PBM binding z-score (relative to random genomic background probes); higher = stronger binding; sequences stand for … in GC…GCGATTGACAGCGTAGAATGAAGG
# [1] = tested on: FXR:RXRa (NR concentration 270 nM, RXRa partner concentration 90 nM)
# Summary of the method: (§1)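 Binding z-scores take random background probes as their reference. They come from custom Agilent 4×180K protein-binding microarrays incubated 1 h with ligand-free nuclear receptor dimers, with antibodies against each partner (one per run) detecting binding. Scanned fluorescence was regression-normalized.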
# [2] = tested on: LXRa:RXRa (NR concentration 270 nM, RXRa partner concentration 90 nM)
# Summary of the method: as §1
# [3] = tested on: LXRa homodimer (NR concentration 270 nM)
# Summary of the method: as §1
# [4] = tested on: LXRb:RXRa (NR concentration 270 nM, RXRa partner concentration 90 nM)
# Summary of the method: as §1
# [5] = tested on: LXRb homodimer (NR concentration 270 nM)
# Summary of the method: as §1
# [6] = tested on: PPARa:RXRa (NR concentration 270 nM, RXRa partner concentration 90 nM)
# Summary of the method: as §1
# [7] = tested on: PPARg:RXRa (NR concentration 180 nM, RXRa partner concentration 90 nM)
# Summary of the method: as §1
# [8] = tested on: PPARg:RXRa 270nM:90nM, anti-RXR (NR concentration 270 nM, RXRa partner concentration 90 nM)
# Summary of the method: as §1
# [9] = tested on: PPARg:RXRa 30nM:10nM, anti-RXR (NR concentration 30 nM, RXRa partner concentration 10 nM)
# Summary of the method: as §1
# [10] = tested on: PPARg:RXRa 90nM:30nM, anti-RXR (NR concentration 90 nM, RXRa partner concentration 30 nM)
# Summary of the method: as §1
# [11] = tested on: PPARg:RXRa DBDmut IVT, anti-RXR (DBD mutation: RXRa K156A/R161A, NR concentration 270 nM, RXRa partner concentration 90 nM)
# Summary of the method: as §1
# [12] = tested on: PPARg:RXRa IVT, anti-PPARg (NR concentration 270 nM, RXRa partner concentration 90 nM)
# Summary of the method: as §1
# [13] = tested on: PPARg DBDmut:RXRa IVT, anti-PPARg (DBD mutation: PPARg1 K132A/R137A, NR concentration 270 nM, RXRa partner concentration 90 nM)
# Summary of the method: as §1
# [14] = tested on: PPARg DBDmut IVT, anti-PPARg (DBD mutation: PPARg1 K132A/R137A, NR concentration 270 nM)
# Summary of the method: as §1
# [15] = tested on: PPARg homodimer (NR concentration 180 nM)
# Summary of the method: as §1
# [16] = tested on: PXR:RXRa (NR concentration 270 nM, RXRa partner concentration 90 nM)
# Summary of the method: as §1
# [17] = tested on: PXR homodimer (NR concentration 270 nM)
# Summary of the method: as §1
# [18] = tested on: RARa:RXR (NR concentration 270 nM, RXRa partner concentration 90 nM)
# Summary of the method: as §1
# [19] = tested on: RARa homodimer (NR concentration 270 nM)
# Summary of the method: as §1
# [20] = tested on: RARb:RXRa (NR concentration 270 nM, RXRa partner concentration 90 nM)
# Summary of the method: as §1
Sequence,PBM binding z-score [1],PBM binding z-score [2],PBM binding z-score [3],PBM binding z-score [4],PBM binding z-score [5],PBM binding z-score [6],PBM binding z-score [7],PBM binding z-score [8],PBM binding z-score [9],PBM binding z-score [10],PBM binding z-score [11],PBM binding z-score [12],PBM binding z-score [13],PBM binding z-score [14],PBM binding z-score [15],PBM binding z-score [16],PBM binding z-score [17],PBM binding z-score [18],PBM binding z-score [19],PBM binding z-score [20]
GCTCGGAGGACAAGGTCAGATCTTTGTCCGTAGA,2.14,2.12,-0.175,1.87,-0.0535,2.68,0.835,1.44,-0.124,0.769,-0.309,0.755,-0.782,-0.686,0.86,1.87,-0.322,2.22,-0.579,3.52
CATCCAAGGTCATAGGAGGTCAGTGAAGACAGAT,7.76,7.88,6.67,6.38,1.99,6.12,6.25,6.07,3.14,4.93,3.6,4.75,3.02,2.08,5.33,6.96,4.63,6.4,3.27,5.38
CCTAGCAGGCCAAACTGGGTCACTCAAGGCTTGA,0.705,0.962,-0.345,1.07,-0.564,3.05,1.74,2.06,-0.348,0.712,4.11,4.34,-0.371,-1.09,0.924,1.05,-0.482,1.77,-0.26,1.61
CAAACTAGTTCACGAAAGGTCAAAGTCGAATGAC,6.34,7.45,7.18,6.48,2.77,5.65,4.37,5.37,2.24,4.32,2.5,3.57,1.49,0.645,5.52,6.88,5.53,7,3.03,4.89
AGAACGAGGGCACGCTGAGTTGATAGTAGAGTAG,0.725,0.439,-0.765,0.35,-0.699,2.1,1.94,1.62,0.448,0.971,4.08,3.89,0.542,0.293,0.125,1.26,0.49,0.759,-0.324,2.57
GCATATAGGAAATACAAGGTGAAAGTCCGATTGT,-0.0334,-0.148,-0.095,0.0762,-0.434,0.727,0.752,0.734,-0.0341,0.81,-0.0437,0.645,-0.0022,0.353,0.365,0.166,0.0769,0.702,0.755,0.29
GCTAGCAGGCCATTTGGGTCACTCATTGACGGGC,0.033,-0.0107,-0.528,-0.128,-0.903,1,0.357,0.27,-0.512,-0.18,1.91,1.84,-1.26,-0.505,-0.295,0.252,-0.137,0.652,-0.74,1.26
GGAACGAGGGCATTCGAGTCGATAGCATGGCGAT,0.976,0.293,-0.802,-0.159,-0.384,1.15,0.824,0.495,-0.192,0.0537,2.96,2.19,-0.0559,-0.671,-0.141,1.5,0.546,0.428,-0.54,1.48
GGAACGAGGGCAAAGTTGGTAGCATCTGTCGACG,1.06,0.577,-0.241,0.306,-0.429,3.14,5,5.51,4.45,5.44,4.05,3.9,0.127,-0.27,0.782,0.589,-0.136,0.765,-0.548,2.31
AGTCAAAGTTCAGGACGAGGGAACGTAAAGCACG,3.73,3.68,0.988,1.57,0.379,3.05,4.52,4.88,1.99,3.87,-0.374,1.46,0.293,0.513,2,2.12,0.898,2.09,0.539,4.2
CCTACTGGGCGAAAAAGGTCATTGATGCCGATAA,3.16,3.79,2.59,3.91,-0.182,4.45,1.67,3.1,0.977,1.93,0.836,1.94,-0.234,-0.941,2.25,4.39,1.04,4.66,0.67,3.68
ATATCTAGGTAAAGTTCAGTGAAAGATCGATAGA,1.18,1.84,1.43,1.36,0.639,3.42,5.08,5.21,2.95,4.9,6.18,5.91,1.87,1.59,1.46,1.95,1.41,1.52,1.3,2.74
CTACCAAGGTGAACAAGGTTGTTGATTACTATTC,0.708,0.561,-0.172,1.36,-0.417,1.53,0.7,0.746,-0.199,0.615,2.39,2.42,-0.144,0.038,0.436,1.04,0.435,0.73,0.287,1.57
ATCGAAAGCTCGAGGTGAGTATAGAGAAAGGGAA,-0.382,-0.596,-0.515,-0.793,-0.851,-0.028,0.163,-0.516,-0.268,-0.554,-0.98,0.455,0.71,0.162,-1.14,-0.37,-0.567,-0.162,-0.838,0.00915
